Source: PubChem BioAssay
Most compounds without a hit are left out; they make up all but 8.8% or so of the library.
HT1080 IDH1KD tx – qHTS for induction of synthetic lethality in tumor cells producing 2HG: qHTS for the HT-1080-IDH1KD cell line | 360,000 compounds, 2% hits | HT-1080 IDH1 knockdown viability, ATP luminescence, 48 h | AID 686971, 2013 | Potency, µM (series often up to 46.1 µM), without a hit: at the highest dose activity, negative = toxicity, hits mostly cytotoxic;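 note: potency is the fitted concentration of half-maximal effect; 0% = DMSO wells and -100% = cell-free medium wells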
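Using the IDH1-knockdown HT-1080 line run in the same batch and compound series as the NT line, viability after 48 h at 37 °C was determined by CellTiter-Glo luminescence and expressed as % activity.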
KB-3-1 tox – qHTS assay for MDR1-selective chemotherapeutics: Primary screen using the parental adenocarcinoma cell KB-3-1; KB-3-1 viability, CellTiter-Glo ATP luminescence, 72 h; Potency, µM (titrated, usually from 46.1 µM), actives largely listed as cytotoxic; 400,000 compounds, 1.4% hits; note: potency is the fitted concentration of half-maximal effect; nearly all actives have a fitted effect of over 60% in size
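Parental KB-3-1 viability, qHTS format: 72 h compound exposure, 37 °C; CellTiter-Glo; media-only wells and DMSO plates as controls; concentration-effect fits on corrected data.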
KB-V1 MDR tox – qHTS assay for MDR1-selective chemotherapeutics: Primary screen using the drug-selected MDR subline cells KB-V1; KB-V1 MDR cells viability, CellTiter-Glo, 72 h; Potency, µM (doses to about 46.1 µM), actives largely listed as cytotoxic; 400,000 compounds, 3.4% hits; note: potency is the fitted concentration of half-maximal effect; nearly all actives have a fitted effect of over 60% in size
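KB-V1 MDR subline cells in DMEM (phenol-red free, 10% FBS) exposed to compounds in qHTS concentration series for 72 h at 37 degrees C. Viability read by CellTiter-Glo luminescence; concentration-effect curves fitted after normalization and correction.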
HT1080NT lethal – qHTS for induction of synthetic lethality in tumor cells producing 2HG: qHTS for the HT-1080-NT fibrosarcoma cell line; HT-1080-NT fibrosarcoma viability, CellTiter-Glo ATP luminescence, 48 h; Potency, µM (series often up to 46.1 µM), inactives show at the highest dose activity, negative = less viability, hits mostly cytotoxic; 360,000 compounds, 1.6% hits; AID 686970, 2013;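 note: NT is the 2HG producing partner of a matched IDH1 knockdown line; potency is the fitted concentration of half-maximal effect; 0% = DMSO-treated cells and -100% = media-only wells without cells; nearly all actives have a fitted effect of over 55% in size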
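Luminescent CellTiter-Glo readout after 48 hours of compound exposure at 37 degrees C defined viability of HT-1080-NT cells. Activity was normalized to DMSO wells and cell-free media wells; concentration-response curves were fitted and assigned curve classes.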
IL-1B inflam inh – qHTS for Inhibitors of Inflammasome Signaling: IL-1-beta AlphaLISA Primary Screen. THP-1 LPS/ATP IL-1B secretion, AlphaLISA, 16 h; hits give low values. activity change, % at 57.5 µM. 360,000 compounds, 4.7% hits; in the data active = activity change below about -50%; inconclusive = mostly about -30% to -49%
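THP-1 cells pretreated 1 hr with compounds (up to 57.5 uM final), then stimulated with LPS (250 ng/mL final) plus ATP (1.25 mM final); secreted IL-1B measured by AlphaLISA after 16 hr, decreased signal indicating inhibition.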
* = called active by the depositor; i = inactive; u = inconclusive; x = no result shown. Unless noted, calls come from the whole dose curve; as a rule, active = well fitted curve in the direction sought with a large enough effect; inconclusive = small, poorly fitted or top-dose-only effect, or another doubt; inactive = no such curve, though single readings can be large; an effect the other way counts as inactive or inconclusive. Unless noted, % is set by controls: 0 for no effect and ±100 for the full control effect.

SMILES	HT1080 IDH1KD tx	KB-3-1 tox	KB-V1 MDR tox	HT1080NT lethal	IL-1B inflam inh
O=C(Nc1ccc2c(c1)OCO2)c1cc(-c2cccc(O)c2)on1	11.6µM*	i	i	23.1µM*	-6.4
CN(C)c1ccc(C=c2c3ccccc3n3c2c2ccccc2[n+]3C)cc1	8.2µM*	5.17µM*	u	23.1µM*	-66.4*
COc1ccc(CNC(=O)O[C@H]2Cn3c(=O)ccc(=O)n3[C@@H]3CN(S(=O)(=O)c4ccc(C)cc4)C[C@]23O)cc1OC	-0.1%	i	i	3.1%	-8.3
CC(C)Cn1cc(C(=O)N2CCN(c3cccc(Cl)c3)CC2)c2c3ccccc3n(C)c2c1=O	x	u	i	x	x
CC1Cc2ccccc2N1C(=O)CSc1nc2ccc(NC(=O)COc3ccccc3)cc2s1 (stereo not drawn)	x	i	i	x	x
CCn1c(COc2ccc(=O)n(-c3ccccc3)n2)n[nH]c1=S	-0.1%	i	i	14.6%	8.9
CCCCn1c(SCC(=O)N2CCC(C)CC2)nc2ccsc2c1=O	-9.4%	i	1.16µM*	-15.5%	7.4
COc1cc(CC(=O)NC2CCCc3ccccc32)cc(OC)c1OC (stereo not drawn)	4.7%	i	u	0.7%	23.4
CN(Cc1ccccc1)CC(O)COc1ccc(CNCCc2ccncc2)cc1 (stereo not drawn)	u	i	u	u	-58.5*
CCOC(=O)C1=C(O)CSC1=Nc1ccc(C)cc1	1.5%	i	i	-1.0%	0.0
Cc1ccc(NC(=O)c2ccc([N+](=O)[O-])s2)cc1S(=O)(=O)N1CCOCC1	20.6µM*	18.4µM*	i	u	42.7
CS(=O)(=O)c1ccc(Sc2nc3ccccc3[nH]2)c([N+](=O)[O-])c1	-3.9%	u	i	-0.6%	u
CCCCCN(CCCCC)c1ccc(/C=C/c2ccnc3ccccc23)cc1	x	i	u	x	x
Cc1ccc(NC(=O)Cn2c(=O)oc3cc(S(=O)(=O)NCc4ccccc4)ccc32)cc1	x	i	i	x	x
Clc1cccc2c1Sc1ccccc1CC2N1CCNCC1 (stereo not drawn)	18.4µM*	u	u	23.1µM*	x
Nc1nc(SCc2nc(-c3ccccc3)no2)[nH]c(=O)c1-c1ccccc1	-16.7%	i	18.4µM*	-12.9%	0.7
O=C1CNCc2[nH]c3ccccc3c2N1c1ccccc1	-7.0%	i	23.1µM*	-9.3%	29.2
Cc1cc(C)n2ncc(C(=O)Nc3ccc4c(c3)CCC4)c2n1	x	i	i	x	x
O=C(CN1CCN(S(=O)(=O)c2ccc3c(c2)OCCCO3)CC1)N1CCc2ccccc21	9.2%	i	i	-0.8%	8.8
O=C(O)c1ccc(N/N=C/c2ccc(-c3ccc(Br)cc3)o2)cc1	23.1µM*	i	i	25.9µM*	32.1
Cc1[nH]c2ccccc2c1C(=O)CSC(=S)N(C)C1CCCCC1	1.4%	i	i	-4.0%	-0.1
CCc1ccc(N2C(=O)CSC23C(=O)N(Cc2cccc(F)c2)c2ccccc23)cc1 (stereo not drawn)	x	u	11.6µM*	x	x
O=C(/C=C/c1cccc(Cl)c1)Nn1c(-c2cccs2)nc2ccccc2c1=O	-0.4%	i	i	-3.7%	-54.9*
COc1ccc(N(C(=O)c2ccco2)C(C(=O)NC2CCCCC2)c2cccs2)cc1OC (stereo not drawn)	-2.1%	i	i	0.6%	5.6
O=C(NCc1ccccn1)c1cc(-c2ccc(Cl)cc2)nc2ccccc12	-0.2%	i	11.6µM*	6.9%	3.0
SMILES	HT1080 IDH1KD tx	KB-3-1 tox	KB-V1 MDR tox	HT1080NT lethal	IL-1B inflam inh
Cc1ccc2nc(SCC(=O)Nc3ccc(C)c([N+](=O)[O-])c3)[nH]c2c1	-0.7%	i	i	1.5%	-8.1
CSc1ccc(CN2CCC(n3nccc3NC(=O)C3CCOC3)CC2)cc1 (stereo not drawn)	-0.5%	x	x	3.9%	17.4
CC(=O)N1c2ccc(S(=O)(=O)NCC3CCC(C(=O)Nc4cc(C)ccn4)CC3)cc2CC1C (stereo not drawn)	u	23.1µM*	i	u	-78.5*
CC1(C)N=C(SCC(=O)Nc2ccccc2)C(c2ccc(Cl)cc2)=N1	-23.6%	i	u	-16.3%	-93.1*
COCc1c(C(=O)OC)nnn1-c1ccc(C(F)(F)F)cc1[N+](=O)[O-]	16.3%	i	i	18.0%	-72.3*
COc1ccc(C(C)NC(=O)C2CCN(CCOc3ccc(Cl)cc3Cl)CC2)cc1OC (stereo not drawn)	u	u	u	23.1µM*	-23.8
COc1ccc2[nH]c(C)c(C(=O)CN(C)CC(OC)OC)c2c1	x	i	i	x	x
CCOC(=O)c1nc(Nc2ccc(Nc3ccccc3)cc2)c2ccccc2n1	u	u	u	-29.0%	-64.8*
CSc1ccc(C(=O)C2CCCN(C(=O)c3cc4cc(F)ccc4[nH]3)C2)cc1 (stereo not drawn)	-21.8%	u	u	-6.3%	-62.8*
CC1CCCN(C(=O)c2ccc3c(c2NCCO)C(=O)c2ccccc2C3=O)C1 (stereo not drawn)	-10.8%	i	4.61µM*	-3.7%	u
COc1ccc(-c2csc(NC(=O)c3c(C)noc3C)n2)cc1	0.9%	i	i	2.5%	-51.5*
Cc1ccc(C(=O)CSc2nc(C)cc(C)c2C(=O)Nc2cccc(C)c2)cc1	x	i	i	x	x
Cc1ccccc1C(=O)OCc1cc(=O)n2nc(C3CC3)sc2n1	x	i	i	x	x
COCCCNC(=S)N1CCCN(c2nc3cc(C)c(C)cc3cc2C#N)CC1	-11.2%	i	i	-5.0%	-74.3*
CN1CCN(Cc2nc3ccccc3c(=O)n2Cc2nc(-c3ccccc3F)cs2)CC1	-23.9%	i	u	-12.9%	u
COC(=O)c1ccc(/C=C2\Oc3ccccc3NC2=O)cc1	5.6%	i	u	8.3%	-52.7*
CCOc1ccc(S(=O)(=O)Nc2ccccc2SC)cc1	-28.5%	u	16.4µM*	-29.6%	12.3
COc1ccc(S(=O)(=O)Nc2cccc(-c3ccc4nncn4n3)c2)cc1	10.3µM*	5.8µM*	u	16.4µM*	27.2
CC(=O)N1c2ccc(S(=O)(=O)N3CCCCC3)cc2CC1C(=O)Nc1ccc(F)cc1C (stereo not drawn)	-8.9%	i	i	-8.5%	16.5
COC(=O)[C@@]12OC[C@]34[C@H]([C@@H](O)[C@@H]1O)[C@@]1(C)C(=O)C(O[C@@H]5OC(CO)[C@@H](O)[C@@H](O)[C@@H]5O)=C[C@@H](C)[C@@H]1C[C@H]3OC(=O)[C@H](OC(=O)/C=C(\C)C(C)(C)OC(C)=O)[C@@H]24 (stereo partly drawn)	u	u	i	u	-56.0*
N#Cc1ccc(NC(=O)COCc2cc(-c3ccco3)on2)cc1	x	i	i	x	x
Cc1cccc(N2CCN(C(=O)c3cc(S(=O)(=O)N4CCCC4)cn3C)CC2)c1C	14.6µM*	i	i	u	27.8
